Myeloid diff MLP – promotes myeloid progenitor differentiation | calls only at 10 µM | ER-HoxA9 myeloid progenitors, lysozyme-GFP differentiation, flow cytometry | 360,000 tested, 1% active;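 active = normalized GFP-positive differentiation at or above the plate's own cutoff, the solvent-only control mean plus 3 SD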;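 also: cells exposed to compound for four days before flow analysis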
MEP2-GFP yeast – modulators of TOR pathway MEP2-GFP in S. cerevisiae; S. cerevisiae MEP2-GFP strain, flow cytometry GFP, 3 h; 100% = DMSO control level; GFP response vs DMSO, % at 10 µM; 330,000 tested, 0.51% active;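 active = GFP response versus DMSO above a set limit, roughly screen mean plus 3 SD, cut at about 180% in these data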;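 also: median GFP fluorescence of the barcode-gated MEP2-GFP cells per well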
AGP1-GFP MLPCN – modulators of TOR pathway AGP1-GFP in S. cerevisiae. AID 2066. S. cerevisiae AGP1-GFP multiplex flow cytometry, 3 h; GFP as percent of DMSO wells. GFP response vs DMSO, % at 10 µM. 320,000 tested, 0.02% active;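 active = GFP response relative to DMSO above a set limit, near screen average plus 3 SD, cut at about 150% in these data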;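 also: median GFP channel fluorescence of the gated AGP1 strain per well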
LAP4-GFP MLPCN – alters LAP4-GFP fluorescence in TOR pathway yeast screen; S. cerevisiae LAP4-GFP multiplex, flow cytometry GFP, 3 h; median GFP as percent of DMSO wells; GFP response vs DMSO, % at 10 µM; 320,000 tested, 0.34% active;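 active = GFP response vs DMSO above a set limit, about the screen mean plus 3 SD, cut at about 150% in these data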
CIT2-GFP yeast – modulators of TOR pathway CIT2-GFP in S. cerevisiae | AID 2029 | S. cerevisiae CIT2-GFP strain, flow cytometry, 3 h; 100 means same as DMSO wells | 320,000 tested, 0.065% active | GFP response vs DMSO, % at 10 µM;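 active = GFP response relative to DMSO above a set limit, near the screen mean plus 3 SD, cut at about 150% in these data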;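 also: ratio of well median GFP fluorescence to mean of DMSO wells on the plate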
RPL19A-GFP yeast – alters RPL19A-GFP fluorescence in TOR pathway yeast screen | S. cerevisiae RPL19A-GFP strain, flow cytometry, 3 h; stronger effect = lower value | 330,000 tested, 0.3% active | AID 2025 | percent response vs DMSO, % at 10 µM;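 active = percent response vs DMSO below 50%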;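 also: median channel GFP fluorescence of the barcoded RPL19A-GFP strain; ratio of sample median GFP to plate DMSO average so 100% = DMSO; lower means less RPL19A-GFP as with rapamycin TOR inhibition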
Myeloid diff CP1 – compounds promoting myeloid differentiation. shares compounds with Myeloid diff MLP. ER-HoxA9 myeloid progenitors, GFP/Mac1 double-positive flow. calls only. 2,300 tested, 2% active;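 active = share of green or green-and-red cells above 9 and 9% in run 1 or 4 and 3% in run 2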
GFP autofluor – counter-screen for myeloid differentiation promoters: compound fluorescence; 2,300 tested, 7.4% active; fluorescence response, % (concentration not given with the values); ER-HoxA9 myeloid progenitors, no estrogen, GFP autofluorescence flow cytometry; vehicle wells 0%, positive control 100%; shares compounds with Myeloid diff MLP;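 active = over 5% cells positive for green fluorescent reporter, or over 2% positive for both it and APC stain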;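 also: range taken on the double positive population between DMSO and positive control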
* = called active by the depositor. Most compounds without a hit are left out; they make up all but 1.8% or so of the library.

Cc1ccc(NC(=S)/C(C#N)=C2/Nc3ccccc3S2)cc1 was read as Myeloid diff MLP inactive.
For N#Cc1c(C(F)(F)F)cc(-c2ccccc2)nc1SCC(=O)Nc1sc2c(c1C#N)CCC2 the results were Myeloid diff MLP inactive, MEP2-GFP yeast 102, AGP1-GFP MLPCN 102, LAP4-GFP MLPCN 106, CIT2-GFP yeast 101, RPL19A-GFP yeast 100, Myeloid diff CP1 inactive and GFP autofluor 0.
COC(=O)CC1=Nc2ccccc2NC(=O)C1 was read as Myeloid diff MLP inactive, MEP2-GFP yeast 95, AGP1-GFP MLPCN 99, LAP4-GFP MLPCN 89 and RPL19A-GFP yeast 96.
For c1cc(SC2CCCCC2)cc(-c2nc3cnccn3c2NC2CCCCC2)c1 the results were Myeloid diff MLP inactive, MEP2-GFP yeast 103, AGP1-GFP MLPCN 97, LAP4-GFP MLPCN 109, CIT2-GFP yeast 92, RPL19A-GFP yeast 94, Myeloid diff CP1 inactive and GFP autofluor 0.
`CCN(CC)c1ccc2cc(S(=O)(=O)c3ccc(Cl)cc3)c(=O)oc2c1` gave Myeloid diff MLP inactive, MEP2-GFP yeast 90, AGP1-GFP MLPCN 102, LAP4-GFP MLPCN 100, CIT2-GFP yeast 94, RPL19A-GFP yeast 98, Myeloid diff CP1 inactive and GFP autofluor 1.
Screening Cc1cc(C)nc(/N=C(\N)Nc2ccccc2-c2ccccc2)n1 returned Myeloid diff MLP active, MEP2-GFP yeast 101, AGP1-GFP MLPCN 95, LAP4-GFP MLPCN 97, CIT2-GFP yeast 93, RPL19A-GFP yeast 96, Myeloid diff CP1 inactive and GFP autofluor 0.
O=C(Cc1cc(=O)[nH][nH]1)N/N=C/C(Cl)=C/c1ccccc1 was read as Myeloid diff MLP inactive, MEP2-GFP yeast 115, AGP1-GFP MLPCN 110, LAP4-GFP MLPCN 119, CIT2-GFP yeast 105, RPL19A-GFP yeast 108, Myeloid diff CP1 inactive and GFP autofluor 0.
For NC(=O)CN1C(=O)NC2(CCCc3ccccc32)C1=O (stereo unspecified) the results were Myeloid diff MLP inactive, MEP2-GFP yeast 108, AGP1-GFP MLPCN 107, LAP4-GFP MLPCN 104, CIT2-GFP yeast 106 and RPL19A-GFP yeast 109.
`O=C(NC1CCCC1)C(c1ccccc1F)N(C(=O)c1csnn1)C1CC1` (stereo unspecified) gave Myeloid diff MLP inconclusive, MEP2-GFP yeast 106, AGP1-GFP MLPCN 95, LAP4-GFP MLPCN 103, CIT2-GFP yeast 90 and RPL19A-GFP yeast 99.
O=C1c2ccccc2-c2cccnc21 was read as Myeloid diff MLP inactive, MEP2-GFP yeast 95, AGP1-GFP MLPCN 108, LAP4-GFP MLPCN 112, CIT2-GFP yeast 109 and RPL19A-GFP yeast 93.
For CCOC(=O)c1cc(-c2ccccc2)sc1NC(=S)Nc1cc(C)ccn1 the results were Myeloid diff MLP active, MEP2-GFP yeast 111, AGP1-GFP MLPCN 99, LAP4-GFP MLPCN 97, CIT2-GFP yeast 103, RPL19A-GFP yeast 96, Myeloid diff CP1 inactive and GFP autofluor 0.
O=C(O)CSc1ncnc2nc[nH]c12 was read as Myeloid diff MLP inactive, MEP2-GFP yeast 98, AGP1-GFP MLPCN 101, LAP4-GFP MLPCN 101, CIT2-GFP yeast 86 and RPL19A-GFP yeast 98.
Screening CCOc1ccc(C(=O)NCC(=O)OCc2c(F)cccc2Cl)cc1OCC returned Myeloid diff MLP inactive, MEP2-GFP yeast 112, AGP1-GFP MLPCN 116, LAP4-GFP MLPCN 109, CIT2-GFP yeast 113, RPL19A-GFP yeast 108, Myeloid diff CP1 inactive and GFP autofluor 0.
Cc1ccc(CN2CCNC(=O)C2CC(=O)NCCCn2cccn2)o1 (stereo unspecified) was read as Myeloid diff MLP inactive, MEP2-GFP yeast 101, AGP1-GFP MLPCN 101, LAP4-GFP MLPCN 95, CIT2-GFP yeast 99 and RPL19A-GFP yeast 98.

High-throughput results (PubChem)
